In the supplement of paper PMC11006884:
The full data set covers some 6,500 targets. This sample favours those with a hit. About 2% of all pairs of compound and target were hits. Values without a mark were called inactive.

Compound: COC(=O)C#Cc1ccccc1 [methyl 3-phenylpropiolate]
Assay: log2 ratio of iodoacetamide-alkyne labeling of the cysteine site, DMSO over compound (competition); higher = stronger covalent engagement of the cysteine by the compound, active = 1 or more
Details: 500 µM; treatment time 1 h; system: HEK293T cell lysate
Method in brief: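 HEK293T lysate (2 mg/mL) was treated with DMSO or electrophile (500 µM, 1 h, ambient temperature), then iodoacetamide alkyne (1 h), clicked to sCIP-TMT reagents, pooled, trypsin-digested overnight at 37 °C, streptavidin-enriched and acid-eluted. Peptides were run on Orbitrap Eclipse LC-MS/MS with FAIMS and quantified in FragPipe. The log2 competition ratio per cysteine is mean control-channel over mean compound-channel reporter intensity. Duplicate channels and three replicates were used, and cysteines quantified in only one replicate were excluded.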

UniProt P42765, sequence (P42765 whole entry, looked up): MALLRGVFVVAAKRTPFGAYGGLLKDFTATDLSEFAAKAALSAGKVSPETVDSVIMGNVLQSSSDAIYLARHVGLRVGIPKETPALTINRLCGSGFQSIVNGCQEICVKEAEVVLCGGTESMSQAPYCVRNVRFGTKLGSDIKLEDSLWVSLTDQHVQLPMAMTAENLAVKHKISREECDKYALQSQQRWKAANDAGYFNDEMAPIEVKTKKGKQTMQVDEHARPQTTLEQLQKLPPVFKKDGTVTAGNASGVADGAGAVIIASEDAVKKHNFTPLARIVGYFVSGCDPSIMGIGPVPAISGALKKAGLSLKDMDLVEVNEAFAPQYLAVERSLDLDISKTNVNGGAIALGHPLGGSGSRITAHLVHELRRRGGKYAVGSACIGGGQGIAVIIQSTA
UniProt O95835, sequence (O95835 whole entry): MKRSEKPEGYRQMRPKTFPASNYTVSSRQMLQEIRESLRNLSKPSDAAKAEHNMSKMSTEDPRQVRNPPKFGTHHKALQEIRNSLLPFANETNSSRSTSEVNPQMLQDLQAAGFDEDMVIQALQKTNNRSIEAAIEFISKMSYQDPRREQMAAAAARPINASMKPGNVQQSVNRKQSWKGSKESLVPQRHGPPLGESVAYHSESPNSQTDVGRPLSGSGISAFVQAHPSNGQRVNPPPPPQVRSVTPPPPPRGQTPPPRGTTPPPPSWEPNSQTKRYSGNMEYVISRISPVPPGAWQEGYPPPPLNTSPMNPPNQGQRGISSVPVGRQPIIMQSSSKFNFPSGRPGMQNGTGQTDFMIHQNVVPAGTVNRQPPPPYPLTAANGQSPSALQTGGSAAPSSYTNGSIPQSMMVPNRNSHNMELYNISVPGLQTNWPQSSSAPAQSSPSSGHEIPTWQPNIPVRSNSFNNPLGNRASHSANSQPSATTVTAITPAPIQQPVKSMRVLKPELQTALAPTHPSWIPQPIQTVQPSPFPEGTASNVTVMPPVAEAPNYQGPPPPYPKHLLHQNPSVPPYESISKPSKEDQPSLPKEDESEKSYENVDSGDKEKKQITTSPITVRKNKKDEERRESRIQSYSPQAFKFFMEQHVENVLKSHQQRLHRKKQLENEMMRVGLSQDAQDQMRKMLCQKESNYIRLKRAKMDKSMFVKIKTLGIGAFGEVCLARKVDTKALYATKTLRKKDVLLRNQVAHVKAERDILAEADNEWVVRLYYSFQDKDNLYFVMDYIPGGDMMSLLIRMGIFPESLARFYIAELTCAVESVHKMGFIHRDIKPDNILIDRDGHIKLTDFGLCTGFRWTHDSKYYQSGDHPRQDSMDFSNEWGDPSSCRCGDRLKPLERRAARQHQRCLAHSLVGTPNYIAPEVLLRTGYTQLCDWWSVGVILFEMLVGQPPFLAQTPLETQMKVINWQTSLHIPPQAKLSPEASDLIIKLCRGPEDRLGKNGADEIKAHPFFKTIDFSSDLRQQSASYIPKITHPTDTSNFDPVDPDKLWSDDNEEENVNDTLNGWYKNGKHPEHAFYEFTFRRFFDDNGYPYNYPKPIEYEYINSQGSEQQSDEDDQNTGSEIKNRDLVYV
UniProt P52701, sequence (P52701 whole entry, looked up): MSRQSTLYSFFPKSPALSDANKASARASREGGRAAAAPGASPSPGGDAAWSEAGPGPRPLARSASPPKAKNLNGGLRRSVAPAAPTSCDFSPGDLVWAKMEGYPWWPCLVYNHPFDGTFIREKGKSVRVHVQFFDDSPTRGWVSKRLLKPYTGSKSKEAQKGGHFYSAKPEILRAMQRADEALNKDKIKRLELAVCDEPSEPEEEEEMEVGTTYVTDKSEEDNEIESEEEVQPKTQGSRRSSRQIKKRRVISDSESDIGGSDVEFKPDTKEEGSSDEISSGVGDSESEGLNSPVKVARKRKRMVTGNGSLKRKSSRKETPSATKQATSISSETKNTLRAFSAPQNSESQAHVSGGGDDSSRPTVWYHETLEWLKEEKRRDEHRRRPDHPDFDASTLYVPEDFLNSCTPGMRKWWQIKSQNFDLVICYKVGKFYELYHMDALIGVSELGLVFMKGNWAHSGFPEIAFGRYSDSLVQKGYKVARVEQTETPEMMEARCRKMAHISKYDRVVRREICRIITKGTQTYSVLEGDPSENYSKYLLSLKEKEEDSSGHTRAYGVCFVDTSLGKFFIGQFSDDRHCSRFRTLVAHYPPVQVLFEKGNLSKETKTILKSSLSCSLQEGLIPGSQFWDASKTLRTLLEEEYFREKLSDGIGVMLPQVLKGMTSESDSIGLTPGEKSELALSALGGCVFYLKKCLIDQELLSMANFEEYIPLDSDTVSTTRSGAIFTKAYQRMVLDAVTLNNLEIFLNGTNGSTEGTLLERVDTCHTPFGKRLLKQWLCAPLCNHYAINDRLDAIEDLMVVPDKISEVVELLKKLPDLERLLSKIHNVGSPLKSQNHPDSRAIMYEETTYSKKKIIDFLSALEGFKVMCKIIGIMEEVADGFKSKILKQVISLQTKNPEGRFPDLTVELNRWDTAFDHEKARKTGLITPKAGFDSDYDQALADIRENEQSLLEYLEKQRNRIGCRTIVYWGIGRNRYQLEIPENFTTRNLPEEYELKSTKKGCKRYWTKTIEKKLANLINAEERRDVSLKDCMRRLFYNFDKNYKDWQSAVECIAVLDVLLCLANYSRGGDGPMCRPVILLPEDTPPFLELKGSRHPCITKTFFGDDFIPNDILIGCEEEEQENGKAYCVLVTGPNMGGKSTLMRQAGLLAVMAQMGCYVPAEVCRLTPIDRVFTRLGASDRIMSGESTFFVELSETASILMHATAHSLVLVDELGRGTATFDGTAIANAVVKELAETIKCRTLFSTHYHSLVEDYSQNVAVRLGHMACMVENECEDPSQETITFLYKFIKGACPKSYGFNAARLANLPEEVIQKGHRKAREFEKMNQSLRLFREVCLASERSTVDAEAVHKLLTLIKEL
UniProt O95819, sequence (O95819 whole entry, looked up): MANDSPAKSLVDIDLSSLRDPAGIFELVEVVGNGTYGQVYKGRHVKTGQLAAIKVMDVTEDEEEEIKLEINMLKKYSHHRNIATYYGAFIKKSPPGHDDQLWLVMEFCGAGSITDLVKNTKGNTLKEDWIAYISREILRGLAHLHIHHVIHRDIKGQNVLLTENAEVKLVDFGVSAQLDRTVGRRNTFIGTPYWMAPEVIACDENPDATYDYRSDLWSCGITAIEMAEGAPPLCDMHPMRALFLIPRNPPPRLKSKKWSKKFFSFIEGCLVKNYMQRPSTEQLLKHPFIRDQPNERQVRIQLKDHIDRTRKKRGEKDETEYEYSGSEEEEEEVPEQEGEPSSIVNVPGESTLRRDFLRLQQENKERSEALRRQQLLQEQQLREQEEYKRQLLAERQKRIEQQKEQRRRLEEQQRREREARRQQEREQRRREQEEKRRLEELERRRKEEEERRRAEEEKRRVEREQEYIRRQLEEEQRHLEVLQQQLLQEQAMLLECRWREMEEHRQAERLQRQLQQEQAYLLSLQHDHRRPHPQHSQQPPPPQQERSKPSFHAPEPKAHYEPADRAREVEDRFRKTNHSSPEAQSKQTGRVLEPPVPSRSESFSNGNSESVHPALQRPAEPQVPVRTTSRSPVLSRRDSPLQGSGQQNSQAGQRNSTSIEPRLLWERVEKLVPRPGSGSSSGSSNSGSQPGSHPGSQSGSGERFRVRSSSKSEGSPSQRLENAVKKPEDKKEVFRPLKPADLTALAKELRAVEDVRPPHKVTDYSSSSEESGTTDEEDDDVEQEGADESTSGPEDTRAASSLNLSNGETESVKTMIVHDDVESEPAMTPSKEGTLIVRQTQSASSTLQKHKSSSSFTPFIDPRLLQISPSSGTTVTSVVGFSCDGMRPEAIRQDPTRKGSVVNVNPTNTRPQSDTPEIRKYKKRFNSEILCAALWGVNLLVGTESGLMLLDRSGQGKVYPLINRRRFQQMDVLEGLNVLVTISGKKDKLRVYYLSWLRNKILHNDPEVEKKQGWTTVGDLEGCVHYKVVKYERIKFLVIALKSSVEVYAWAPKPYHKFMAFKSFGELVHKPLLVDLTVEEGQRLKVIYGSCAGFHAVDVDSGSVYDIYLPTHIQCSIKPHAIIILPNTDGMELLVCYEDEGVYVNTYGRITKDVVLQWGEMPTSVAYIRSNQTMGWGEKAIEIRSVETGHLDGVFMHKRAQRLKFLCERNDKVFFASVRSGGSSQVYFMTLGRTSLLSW
UniProt P13489, sequence (P13489 whole entry, looked up): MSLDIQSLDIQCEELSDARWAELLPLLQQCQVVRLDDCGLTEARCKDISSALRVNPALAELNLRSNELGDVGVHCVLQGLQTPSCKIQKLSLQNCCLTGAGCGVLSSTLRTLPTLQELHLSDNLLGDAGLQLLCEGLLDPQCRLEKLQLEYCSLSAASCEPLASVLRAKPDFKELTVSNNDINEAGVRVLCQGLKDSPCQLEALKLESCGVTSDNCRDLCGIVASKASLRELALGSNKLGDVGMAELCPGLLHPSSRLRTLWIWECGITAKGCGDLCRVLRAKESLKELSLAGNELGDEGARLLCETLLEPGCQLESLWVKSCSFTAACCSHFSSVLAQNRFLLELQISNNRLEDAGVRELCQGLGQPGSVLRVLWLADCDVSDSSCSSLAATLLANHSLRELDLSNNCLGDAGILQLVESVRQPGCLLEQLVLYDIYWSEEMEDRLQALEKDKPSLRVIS
UniProt P11177, sequence (P11177 whole entry): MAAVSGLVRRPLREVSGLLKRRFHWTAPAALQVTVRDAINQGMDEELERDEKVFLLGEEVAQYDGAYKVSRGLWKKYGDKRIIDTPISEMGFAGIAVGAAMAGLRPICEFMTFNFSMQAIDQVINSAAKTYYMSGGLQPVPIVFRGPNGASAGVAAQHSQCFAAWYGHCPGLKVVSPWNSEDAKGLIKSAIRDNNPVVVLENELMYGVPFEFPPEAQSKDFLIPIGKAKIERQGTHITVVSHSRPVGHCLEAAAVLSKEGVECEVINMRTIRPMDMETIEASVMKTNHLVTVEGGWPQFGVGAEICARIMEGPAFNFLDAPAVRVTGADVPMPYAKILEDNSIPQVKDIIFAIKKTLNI

Target	log2 ratio of iodoacetamide-alkyne labeling
UniProt P23610_C62	0.0767
MSH6 C1337 (UniProt P52701)	0.14
ACAA2 C116 (UniProt P42765)	1.22 (active)
GDI2 C202 (UniProt P50395)	-0.0158
UniProt O96017_C385	0.227
UniProt P41250_C616	-0.119
CASP3 C184 (UniProt P42574)	0.259
ANXA7 C363 (UniProt P20073)	0.0125
RANBP2 C3071 (UniProt P49792)	0.0882
IARS C433 (UniProt P41252)	-0.0103
MYH9 C1379 (UniProt P35579)	0.164
PFN1 C17 (UniProt P07737)	-0.417
ADD1 C253 (UniProt P35611)	0.101
SEC24B C562 (UniProt O95487)	0.735
ANXA7 C327 (UniProt P20073)	0.191
PDHB C306 (UniProt P11177)	-0.122
FXR2 C270 (UniProt P51116)	0.306
MAP4K4 C202 (UniProt O95819)	0.624
GMPS C137 (UniProt P49915)	0.217

Target	log2 ratio of iodoacetamide-alkyne labeling
DNAJA1 C149 (UniProt P31689)	0.14
ST13 C209 (UniProt P50502)	0.272
ANXA7 C285 (UniProt P20073)	0.0794
TMPO C280 (UniProt P42166)	1.09 (active)
TCEA1 C271 (UniProt P23193)	-0.116
IQGAP1 C781 (UniProt P46940)	0.821
MPI C289 (UniProt P34949)	-0.0268
CTSB C319 (UniProt P07858)	0.512
MCC C714 (UniProt P23508)	0.565
RRM1 C26 (UniProt P23921)	0.0708
SCP2 C94 (UniProt P22307)	0.136
UniProt P0DN79_C15	2.27 (active)
PAICS C81 (UniProt P22234)	0.248
FDFT1 C6 (UniProt P37268)	0.233
RNH1 C75 (UniProt P13489)	0.145
LATS1 C885 (UniProt O95835)	0.423
ENO1 C389 (UniProt P06733)	0.125
PTPN2 C330 (UniProt P17706)	0.608
